AF4-AF9 inh: blocks AF4 peptide binding to human AF9; P42568; AlphaScreen, biotin-AF4 peptide binding to FLAG-AF9; inhibition, % at 10 µM; hit rate 0.47% among 350,000;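 active = every replicate reaching a set inhibition limit, whatever the replicate mean, cut at about 25% in these data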;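 note: 0% = plate neutral control median and 100% = total signal loss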
Target sequence (P42568 whole entry, looked up): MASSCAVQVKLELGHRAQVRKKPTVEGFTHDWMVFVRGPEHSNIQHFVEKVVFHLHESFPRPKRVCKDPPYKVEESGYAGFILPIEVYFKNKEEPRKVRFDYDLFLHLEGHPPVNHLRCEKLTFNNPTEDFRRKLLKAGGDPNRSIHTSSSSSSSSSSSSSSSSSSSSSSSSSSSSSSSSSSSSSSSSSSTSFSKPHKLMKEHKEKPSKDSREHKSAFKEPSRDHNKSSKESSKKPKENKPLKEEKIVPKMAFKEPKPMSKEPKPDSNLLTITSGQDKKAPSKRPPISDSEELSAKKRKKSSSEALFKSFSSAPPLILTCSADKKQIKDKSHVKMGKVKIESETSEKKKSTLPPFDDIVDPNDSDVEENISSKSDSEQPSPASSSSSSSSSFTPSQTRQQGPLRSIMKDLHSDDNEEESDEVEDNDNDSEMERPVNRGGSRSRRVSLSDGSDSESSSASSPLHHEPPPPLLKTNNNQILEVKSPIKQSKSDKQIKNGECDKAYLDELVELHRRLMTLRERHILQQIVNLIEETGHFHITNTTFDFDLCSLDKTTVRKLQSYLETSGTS
DENV2 CPE rescue: DENV2-induced cell death inhibition. DENV2-infected cells, cytopathic effect rescue, plate reader. CPE inhibition, % at 9.99 µM. hit rate 1.7% among 350,000; in the data active = CPE inhibition above about 20%, passing the limit was not always enough; tested in BHK-21 cells;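 note: 0% = median of neutral control wells and 100% = median of positive control wells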
RAD52 inh: RAD52 (human) annealing inhibition. hit rate 0.46% among 360,000. inhibition, % at 18.7 µM. AID 651710. recombinant RAD52 DNA annealing, FRET fluorescence;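 active = every replicate showing at least 50% inhibition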
RAD54 inh: blocks human RAD54 Holliday junction branch migration | Q92698 | FAM/BHQ fluorescence | inhibition, % at 10.4 µM | hit rate 0.14% among 360,000;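 active = mean normalized replicate activity at least 40 and at least half of replicates scoring 40 or more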;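 note: 0% = median of neutral control wells and 100% = median of positive control wells; inhibitors cause a drop in the FAM fluorescence signal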
INS-1E GSIS act: GLuc luminescence reporter in INS-1E cells, primary screen for activators of glucose-dependent secretion of insulin; INS-1E GLuc reporter insulin secretion, 2-3 h; activation, % at 16.6 µM; hit rate 0.61% among 370,000;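 active = lowest replicate activation of at least 40%, so every replicate reaches that level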;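 note: 0% = median of neutral control wells and 100% = median of IBMX positive control wells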
dFosB act: enhances mouse delta FosB homodimer DNA binding | purified delta FosB, TAMRA-CDK5 oligo fluorescence polarization; percent of positive-control signal above neutral wells | activation, % at 25 µM | AID 493131 | hit rate 0.99% among 340,000 | P13346;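 active = mean activation above about 17%, with every replicate also reaching it, limit read from the data, passing the limit was not always enough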
Starred values were filed as active, the others as inactive; / = no result given; + = active, no number; ! = not confirmed by another sample. An excerpt weighted towards active compounds, which were near 3.1% of everything screened.

SMILES | AF4-AF9 inh | DENV2 CPE rescue | RAD52 inh | RAD54 inh | INS-1E GSIS act | dFosB act
CCOc1ccc(NC(=O)Cc2ccc(S(=O)(=O)N3CCOCC3)s2)cc1OCC | 3 | 65* | -6 | -4 | -8 | -12
O=C(CSc1ncccn1)N/N=C/c1cccc([N+](=O)[O-])c1 | / | / | / | 4 | 0 | -1
C[C@@H]1CCCCO[C@H](CN(C)Cc2ccncc2)[C@@H](C)CN([C@@H](C)CO)C(=O)c2cc(NC(=O)NC3CCCCC3)ccc2O1 | -2 | 75* | 16 | -3 | -8 | /
COc1ccc(C2=NN(c3ccc(C(=O)O)cc3)C(c3ccc(OC)c(OC)c3)C2)cc1 (stereo unspecified) | -4 | 8 | -21 | 2 | 53* | -6
O=c1ccn([C@@H]2O[C@H](CO)[C@@H](O)[C@H]2O)c(=O)[nH]1 | -3 | -1 | -11 | 12 | / | 3
COc1c2c(cc3oc(CO[C@@H]4O[C@H](CO)[C@@H](O)[C@H](O)[C@H]4O)cc(=O)c13)O[C@H](C(C)(C)O)C2 | -8 | 24* | -22 | 6 | 5 | 3
CCC/C(=C1/c2ccccc2C(=O)N1c1ccccc1)c1ccc2c(c1)OCCO2 | / | -1 | -20 | 4 | -7 | -7
O=S(=O)(NCC1CCCO1)c1ccc(Cl)cc1 (stereo unspecified) | 1 | 4 | -4 | -8 | 2 | 3
Cc1cc(C)n(/C(=C\N(C)C)C(=O)c2cccc([N+](=O)[O-])c2)n1 | 51* | 9 | -3 | 7 | -18 | 4
C[C@H](CO)N1C[C@H](C)[C@H](CN(C)C(=O)Nc2ccc(C(F)(F)F)cc2)Oc2c(NC(=O)Nc3ccc(C(F)(F)F)cc3)cccc2C1=O | 1 | / | / | 0 | -4 | /
C[C@H]1CN([C@@H](C)CO)C(=O)c2cc(NS(=O)(=O)c3ccccc3)ccc2O[C@H]1CN(C)Cc1ccc(Oc2ccccc2)cc1 | 4 | 35* | -13 | -1 | -15 | /
C[C@@H]1CN([C@@H](C)CO)S(=O)(=O)c2ccc(C#Cc3ccccc3)cc2O[C@@H]1CN(C)C(=O)CN(C)C | 13 | 5 | 51* | -3 | 39 | /
C[C@@H]1CCCCO[C@@H](CN(C)Cc2ccc(C(=O)O)cc2)[C@H](C)CN([C@H](C)CO)C(=O)c2cc(NC(=O)c3ccncc3)ccc2O1 | -1 | -13 | 104* | -6 | 21 | /
N#CCC(=O)Nc1ccc(C(=O)OCC(=O)C23CC4CC(CC(C4)C2)C3)cc1 | -9 | -5 | -72 | -4 | -13 | -9
CSc1ccccc1NC(=O)CN1c2ccccc2CC1C (stereo unspecified) | 51* | 0 | -25 | / | 8 | -6
CNC(=O)C[C@H]1CC[C@@H]2[C@H](COC[C@H](O)CN2Cc2ccc(C(F)(F)F)cc2)O1 | -3 | 2 | -3 | 5 | -1 | /
C[C@H]1CN([C@@H](C)CO)S(=O)(=O)c2ccc(C#CC3CC3)cc2O[C@H]1CN(C)Cc1ccncc1 | 7 | -17 | 11 | -20 | -5 | /
O=C(Cc1ccccc1)N1C[C@@H]2[C@H](c3ccccc31)[C@H](CO)N2C(=O)C1CCCC1 | / | / | -12 | 0 | -6 | /
CCOC1=C2CN(S(=O)(=O)c3ccc(Cl)cc3)[C@H](c3ccccc3)C[C@@H]2N(S(=O)(=O)c2ccc(C)cc2)[C@H](c2ccccc2)C1 | -1 | 1 | -5 | -4 | / | /
CC=Cc1ccc2n(c1=O)C[C@H]1[C@H](CO)[C@@H](C(=O)NCc3ccccn3)[C@@H]2N1CCC (mixture of isomers) | 0 | 0 | 96* | 8 | 0 | /
COc1ccc(CCNC(=O)CCCn2c(SCC#N)nc3ccccc3c2=O)cc1OC | / | / | / | -11 | / | 0
COc1cc(CNc2ccc3[nH]c(=O)[nH]c3c2)ccc1OCc1c(F)cccc1Cl | 1 | -2 | -19 | 3 | 32 | -6
O=C(C[C@H]1CC[C@H](NS(=O)(=O)c2ccc(F)cc2)[C@H](CO)O1)NCc1ccncn1 | -1 | 23* | -15 | 4 | 7 | /
C[C@@H]1CN([C@H](C)CO)S(=O)(=O)c2ccc(-c3cncnc3)cc2O[C@@H]1CN(C)C | -4 | 6 | -2 | 5 | 17 | /
CC(NCC(O)COCCC12CC3CC(CC(C3)C1)C2)c1ccccc1 (stereo unspecified) | 9 | -5 | 55* | 18 | 167* | 12
SMILES | AF4-AF9 inh | DENV2 CPE rescue | RAD52 inh | RAD54 inh | INS-1E GSIS act | dFosB act
N#Cc1cccc(-c2ccc([C@@H]3[C@@H](CO)N4CCCCN(C(=O)Nc5ccc(F)cc5)C[C@@H]34)cc2)c1 | -1 | 1 | -26 | 2 | -16 | /
C[C@H]1CCCCO[C@H](CN(C)CC2CC2)[C@@H](C)CN([C@@H](C)CO)C(=O)c2cc(NC(=O)C3CCCCC3)ccc2O1 | 4 | 0 | 31 | 6 | -7 | /
CCOC(=O)N1CCN(S(=O)(=O)c2ccc(F)cc2)CC1 | 1 | -1 | -12 | 0 | 4 | -3
CCOc1ncccc1C(=O)OCC(=O)NCCCc1ccccc1 | -3 | 3 | -2 | -6 | 54* | -2
O=C(NNC(=O)c1ccccc1F)c1ccco1 | -1 | -1 | -11 | 1 | 0 | -1
COc1cccc(-c2ccc3c(c2)[C@@H]2[C@@H](CCN2C(=O)NC2CCCC2)[C@@H](CO)N3C)c1 | 5 | -22 | -4 | 12 | -1 | /
O=C(O)CSCC(=O)Nc1cc(C(F)(F)F)ccc1Cl | / | / | / | 2 | 49* | -7
C[C@@H]1CN([C@H](C)CO)C(=O)c2cc(C#CC(C)(C)O)cnc2O[C@@H]1CN(C)Cc1cncnc1 | -7 | -9 | 3 | -3 | -14 | /
COc1ccc(C)c2sc(N(CCN(C)C)C(=O)/C=C/c3cccs3)nc12 | 10 | 2 | 13 | 30 | 9 | 78*
CC(=O)/C=C/c1ccccc1O | 0 | / | -10 | 0 | -1 | -3
CN(C)CC#Cc1ccc([C@H]2[C@H]3CN(CC4CCOCC4)CCCCN3[C@H]2CO)cc1 | -4 | -9 | 38 | -11 | 3 | /
Brc1ccc(-c2ccccc2)cc1 | / | 62* | -9 | -10 | -5 | -4
CC(Sc1nnnn1-c1ccc(O)cc1)C(=O)NC1CCCCC1C (stereo unspecified) | 0 | 34* | -4 | -5 | -5 | -7
C[C@@H]1CN([C@H](C)CO)C(=O)Cc2cc(NC(=O)C3CC3)ccc2O[C@@H]1CN(C)Cc1ccc(C(=O)O)cc1 | -3 | -8 | 2 | 3 | 29 | /
CN(C)C(=O)c1cccc(-c2ccccc2[C@H]2[C@H](C#N)N(C(=O)C3CCC3)[C@H]2CO)c1 | -1 | 10 | 62* | / | 7 | /
COc1ccc2c3c(n(C)c2c1)[C@H](CO)N(CC1CC1)CC31CCN(Cc2nccs2)CC1 | 3 | 45* | / | / | -13 | /
CNC(=O)C[C@@H]1CC[C@@H]2[C@@H](COc3ccc(NC(=O)c4ccccc4Cl)cc3C(=O)N2C)O1 | -1 | 4 | 10 | 1 | 0 | /
CC(Oc1ccc2c(c1)c1ccnc3c4ccccc4c(=O)n2c13)C(=O)NCCN1CCOCC1 (stereo unspecified) | / | / | / | 89* | / | -55
COc1cccc(Nc2c(Nc3cccc(OC)c3)c(=O)c2=O)c1 | -26 | 4 | -22 | -3 | -4 | -4
O=C(Cc1ccc(S(=O)(=O)N2CCOCC2)s1)NCC(=O)Nc1ccccc1Br | 0 | 126* | -5 | 4 | 2 | -2

Screening results as filed in PubChem.
